# Bioassay records from PubChem.
# HIV RNase H inh-1: blocks HIV-1 RNase H cleavage of RNA/DNA duplex | P04585 | AID 565 | RT-RNase H RNA/DNA duplex cleavage, fluorescence | hit rate 1.9% among 65,000 | inhibition, % at 10 µM; in the data active = inhibition above about 50%
# HIV RNase H inh-2: confirmation of HIV-1 reverse transcriptase RNase H inhibitors; inhibition, % at 10 µM; hit rate 39% among 1,000; Recombinant RT RNase H, fluorescent RNA/DNA duplex cleavage; shares compounds with HIV RNase H inh-1; in the data active = inhibition above about 48%
# A number is an active result; n = inactive; u = inconclusive. The sample as a whole holds a higher share of hits than the screen did.
SMILES,HIV RNase H inh-1,others
CCOC(=O)c1c(N)sc(C(=O)N2CCOCC2)c1C,n,
COc1ccc(OC)c(S(=O)(=O)Nc2ccc(O)c3ccccc23)c1,83,HIV RNase H inh-2=u
CCCN(CCC)S(=O)(=O)c1ccc(C(=O)Nc2nnc(-c3cccc(OC)c3)o2)cc1,68,HIV RNase H inh-2=89
CCn1nnnc1SCC(=O)N(C1CCCCC1)C1CCCCC1,n,
COC(=O)C1=C2SC(C)C(=O)N2C(N)=C(C#N)C1c1ccc(OC)c(OC)c1 (stereo not given),n,
CCC(Sc1nncn1C)C(=O)Nc1ccccc1OC (stereo not given),n,
Cc1cc(C)n2c3c(c(C#N)c2n1)CC(C)(C)OC3,n,
CCOc1ccc(C2CC(c3cccc(OC)c3OC)n3nnnc3N2)cc1Cl (stereo not given),n,
Cc1ccc(OCc2nnc(SCC(=O)NC3CCCCC3)n2C)cc1,n,
O=C(CSc1nnc(COc2ccc(Cl)cc2)o1)N1CCN(c2ccccc2)CC1,n,
O=C(OCc1cccs1)c1ccccc1NS(=O)(=O)c1ccc2c(c1)OCCO2,n,
Cc1cc(C(=O)CSc2nnc(-c3cccs3)n2Cc2ccccc2)c(C)n1C,n,
Cc1cc2cc(CN(CC3CCCO3)C(=O)c3cnccn3)c(=O)[nH]c2cc1C (stereo not given),n,
Fc1ccc(CSc2nc3ncccc3[nH]2)cc1,61,HIV RNase H inh-2=n
COc1ccc(C(=O)Nc2ccccc2C(=O)NCc2ccco2)cc1OC,n,
CCCN1C(=O)c2ccc(C(=O)NC3CCCCC3)cc2C1=O,n,
O=C(Nc1ccccc1F)c1ccc(S(=O)(=O)NCC2CCCO2)cc1 (stereo not given),n,
CCOc1ccc2nc(NC(=O)c3ccc(S(=O)(=O)N4CCOCC4)cc3)sc2c1,n,
CSc1nnc(-c2ccccc2)o1,n,
Cc1cccc(NC(=O)c2ccccc2Br)n1,63.2,HIV RNase H inh-2=n
Nc1c(S(=O)(=O)c2cccc(Cl)c2)c2nc3ccccc3nc2n1/N=C/c1ccc(O)c(O)c1,92,HIV RNase H inh-2=58
COc1ccc(S(=O)(=O)Nc2ccccc2C(F)(F)F)cc1,n,
CN1Cc2sc(N)c(C#N)c2CC1(C)C,n,
CCOc1ccc(C(=O)Nc2cccc(C)n2)cc1,n,
Cc1ccc(N2C(=O)CC(N(O)C3CC(=O)N(c4ccc(C)cc4)C3=O)C2=O)cc1 (stereo not given),n,
SMILES,HIV RNase H inh-1,others
Cn1c(SCC2CCCCC2)nnc1-c1ccncc1,n,
CC(=O)N(Cc1cc(=O)[nH]c2ccccc12)c1ccccc1,n,
COC(=O)c1c(-c2cccnc2)csc1NC(=O)c1cc(C)on1,85.8,HIV RNase H inh-2=u
COCCN(C(=O)C1CC1)c1nnc(-c2cccc(C)c2)s1,n,
COc1c[nH]n(C2CCCCC2)c(=O)c1=O,n,
CCn1c(SCc2c(F)cccc2Cl)nnc1-c1ccco1,n,
Cc1c(-c2ccccc2)sc(N)c1C(=O)N1CCOCC1,85,HIV RNase H inh-2=n
Cc1ccccc1NS(=O)(=O)c1cc(C(N)=O)ccc1C,n,
CCCc1cc(C(N)=O)c(NC(C)=O)s1,n,
O=C(CSc1nnc(-c2ccco2)n1Cc1ccco1)N1CCOCC1,n,
CC(C)(C)C(=O)Nc1ccccc1C(=O)NCc1ccco1,n,
CCc1ccc(NC(=O)N(C2CCC(C)CC2)C2CCN(C(C)=O)CC2)cc1 (stereo not given),n,
c1coc(-c2nc3ccccc3nc2-c2ccco2)c1,67,HIV RNase H inh-2=n
CSCCC(NC(=O)COc1ccccc1)C(=O)N1CCN(c2ccccc2F)CC1 (stereo not given),n,
CCCCc1ccc(CC(=O)O)cc1,55,HIV RNase H inh-2=n
CC1=NC(C)Cc2ccccc21 (stereo not given),n,
Cc1ccc2nsnc2c1S(=O)(=O)N(Cc1cc2cccc(C)c2[nH]c1=O)CC1CCCO1 (stereo not given),n,
CC(=O)Nc1nc(=S)ss1,64,HIV RNase H inh-2=n
COc1cc(-c2nnc3sc(Cc4ccccc4)nn23)cc(OC)c1OC,n,
Cc1ccccc1-n1c(C)nnc1SCC(=O)N1CC(=O)Nc2ccccc21,n,
COc1ccc(S(=O)(=O)c2c(N)n(Cc3ccco3)c3nc4ccccc4nc23)cc1,n,
CCOC(=O)c1ccccc1NC(=O)Cn1cnc2c(cnn2-c2ccccc2)c1=O,n,
COCCn1c(-c2ccc(Cl)cc2)cnc1SCC(=O)NCc1cccs1,n,
CC(C)CNC(=O)c1c(N)n(/N=C/c2cccnc2)c2nc3ccccc3nc12,n,
COC(=O)c1c(N)sc(C(=O)N2CCOCC2)c1C,n,
SMILES,HIV RNase H inh-1,others
CCCCOc1ccccc1NC(=O)CC1SC(=NCC)N(CC)C1=O (stereo not given),n,
Cc1sc2ncn(CC(=O)OC(C)C(=O)NC(C)(C)C)c(=O)c2c1C (stereo not given),n,
COc1ccc(CC(=O)Nc2nc3ccccc3s2)cc1S(=O)(=O)N1CCOCC1,n,
Cc1nn(C(=O)c2ccco2)c(C)c1CN1C(=O)c2ccccc2C1=O,n,
Cc1nc2c(c(=O)n1CC1CCCO1)c1nc3ccccc3nc1n2Cc1ccc2c(c1)OCO2 (stereo not given),n,
CC(=O)Nc1ccccc1N(C)S(=O)(=O)c1ccc(C)cc1,n,
COC(=O)c1ccc2c(=O)[nH]c(CN3c4ccccc4CC3C)nc2c1 (stereo not given),63.5,HIV RNase H inh-2=61.4
Cn1c(NC(=O)C2CCCO2)cc(=O)n(C)c1=O (stereo not given),n,
c1ccc(Cn2ncc3ccccc32)cc1,n,
COC(=O)C1=C(C)NC(C)=C(C(=O)OC)C1c1cn(-c2ccccc2)nc1-c1ccco1,n,
Cc1ccc(-c2nn3c(C)nnc3s2)cc1NC(=O)c1ccc(Br)o1,n,
CC1SC(c2cccc(Cl)c2)NC1=O (stereo not given),59.9,HIV RNase H inh-2=n
Cc1cc(OCc2nn[nH]n2)c2c(C)c(Cc3ccccc3)c(=O)oc2c1,n,
Cn1cc(/C=N/n2cnc3sc4c(c3c2=O)CCCC4)c2ccccc21,n,
O=C1NC(c2ccccn2)Nc2sc3c(c21)CCC3 (stereo not given),n,
Cc1cccc(N2CCN(C(=O)c3ccncc3)CC2C)c1 (stereo not given),n,
COc1ccccc1N(O)C1CC(=O)N(c2ccc(F)cc2)C1=O (stereo not given),62.8,HIV RNase H inh-2=n
S=c1[nH]nc(C23CC4CC(CC(C4)C2)C3)n1Cc1ccco1,n,
Cc1nn(-c2ccccc2)c2[nH]c(=O)c(CNCCN3CCOCC3)cc12,n,
O=C(NC1CCCC1)c1sc(=S)n2c1[nH]c(=O)c1ccccc12,n,
CCn1c(N)c(C(N)=O)sc1=S,70,HIV RNase H inh-2=n
CCOC(=O)C1=C(C)NC(C)=C(C(=O)OCC)C1C(=O)OCC(=O)N1CCc2ccccc2C1,n,
COc1ccc(CCn2c(=N)c(C(=O)N3CCN(C)CC3)cc3c(=O)n4ccccc4nc32)cc1,n,
Cn1ncc2c1ncn1c(-c3ccccc3Cl)nnc21,n,
CN(C)c1cc(O)c(C(=S)Nc2ccccc2)c(N(C)C)c1,n,
